Where a name gives a salt, the structure may show the parent alone. ± gives the standard deviation of the averaged measurements.

This experiment has as its system Toxoplasma gondii RH (in HFF). Briefly: parasite growth relative to the screen mean (all compounds = 100%); higher = less inhibition of parasite growth. To be noted: 5 µM; 72 h; oxygen 21 %. In a few lines:
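Each value is parasite growth expressed against the screen mean, averaged over two screens, where the mean of all compounds = 100%. The screen used 5 µM final compound on confluent human foreskin fibroblasts infected with RH β-Gal–GFP Toxoplasma (MOI 1:5) within 2 h and grown 72 h at 21% O2. Parasite number was measured by a CPRG β-Gal assay against in-plate standard curves.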
Take `CCc1nn(CCCN2CCN(c3cccc(Cl)c3)CC2)c(=O)n1CCOc1ccccc1` [Nefazodone hydrochloride]: the parasite growth was 139 ± 7.4%.

As to `O=C(O)CC/C=C\C[C@H]1CO[C@@H](c2ccccc2Cl)O[C@H]1c1ccccc1O`, the parasite growth stood at 79.02 ± 0.65%.

Molecule `CN/C(=N\CCSCc1nc[nH]c1C)NC#N` [Cimetidine] gave a parasite growth of 118 ± 10%. In turn, `CCCCCCCCCCCCCCCC(=O)NCCO` [Palmitoylethanolamide] displayed a parasite growth of 64.8 ± 16%. `Oc1ccc(-c2c(-c3ccccc3)nn3c(C(F)(F)F)cc(C(F)(F)F)nc23)cc1` returned a parasite growth of 170 ± 8.6%. The figure for `CS(=O)(=O)CCNCc1nc(-c2ccc3ncnc(Nc4ccc(OCc5cccc(F)c5)c(Cl)c4)c3c2)cs1` is 63.4 ± 19%; for `Nc1nc(NCC2CCC(CNS(=O)(=O)c3cccc4ccccc34)CC2)nc2ccccc12` (centres undefined) it is under 0%.

`CN(C(=O)c1c(O)c2ccccc2n(C)c1=O)c1ccccc1` [Linomide] had a parasite growth of 135 ± 4.5%.

Turning to `CC1c2ccccc2CN1CC1=NCCN1` (centres undefined), the parasite growth is 131 ± 4.2%. With `O=C(O)CCc1ccc(NCc2cccc(Oc3ccccc3)c2)cc1`, the parasite growth came to 198 ± 12%. In the case of `Cc1ccc2c(c1)c1c3n2CCNC3CCC1` (centres undefined) [Pirlindole mesylate] it was 152 ± 16%; in that of `Cc1ccccc1N1CCN(S(=O)(=O)C[C@]23CC[C@H](C[C@@H]2NC(=O)[C@@H](N)CCS(C)(=O)=O)C3(C)C)CC1` [L-368,899 hydrochloride], 161 ± 16%. As to `N#Cc1ccccc1OCC(O)CNCCNC(=O)Nc1ccccc1` (centres undefined), the parasite growth was found to be 137 ± 18%. On to `COc1cccc2c1C(=O)c1c(O)c3c(c(O)c1C2=O)C[C@@](O)(C(=O)CO)C[C@@H]3O[C@H]1C[C@H](N)[C@H](O)[C@H](C)O1` [Doxorubicin hydrochloride], for which the parasite growth turned out to be 18.4 ± 7.7%. With `O=C(O)c1ccc(-c2ccc3cc(O)c(C45CC6CC(CC(C6)C4)C5)cc3c2)cc1`, the parasite growth stood at 146 ± 18%.

For `CCOC(=O)[C@]12CC1/C(=N\O)c1ccccc1O2` (some centres undefined), the parasite growth was 83 ± 23%. In the case of `N=C(N)S/C=C\C(=O)O` [ZAPA sulphate] it was 106 ± 28%; in that of `COC(=O)[C@H](NC(=O)c1cc(-c2ccccc2)nc2ccccc12)c1ccccc1`, 112.7 ± 0.18%; in that of `Nc1c(S(=O)(=O)O)cc(Nc2cccc3ccccc23)c2c1C(=O)c1ccccc1C2=O`, 172 ± 11%. In turn, `CC1OC2(CS1)CN1CCC2CC1` (centres undefined) [Cevimeline hydrochloride] came in with a parasite growth of 148 ± 82%. In the case of `COc1ccc2cc([C@H](C)C(=O)O)ccc2c1` [Naproxen sodium] it was 89.9 ± 13%; in that of `C/N=C(/NC#N)NCCSCc1csc(NC(=N)N)n1` [Tiotidine], 122 ± 30%; in that of `Cc1nc2ccc(NC(=O)Nc3ccnc4cccnc34)cc2o1`, 88.83 ± 0.52%. `OCCN(CCO)c1nc(N2CCCCC2)c2nc(N(CCO)CCO)nc(N3CCCCC3)c2n1` [Dipyridamole] had a parasite growth of 142 ± 1.7%. As for `O=C(O)C1=CCNCC1` [Isoguvacine hydrochloride], the parasite growth came out at 130 ± 9.5%.

For the molecule `COc1cccc2c1C(=O)c1c(O)c3c(c(O)c1C2=O)C[C@@](O)(C(C)=O)C[C@@H]3O[C@H]1C[C@H](N)[C@H](O)[C@H](C)O1` [Daunorubicin hydrochloride], the parasite growth is under 0%. In turn, `O=C(O)C1=CCCNC1` [Guvacine hydrochloride] yielded a parasite growth of 132.34 ± 0.044%. In turn, `COc1ccc2c3c1O[C@H]1C[C@@H](O)C=C[C@@]31CCN(C)C2` [Galanthamine hydrobromide] showed a parasite growth of 138 ± 30%. The figure for `CC(C)NCC(O)COc1cccc2ccccc12` (centres undefined) [Propranolol hydrochloride] is 99.4 ± 14%; for `O=C(CCCCCN1C(=O)c2cccc3cccc(c23)C1=O)NO` [Scriptaid] it is under 0%. With `CCOC(=O)c1ncc2[nH]c3cccc(OC(C)C)c3c2c1C`, the parasite growth amounted to 101 ± 26%.

In turn, `CC1(C)C[C@@H]1C(=O)N/C(=C\CCCCSC[C@H](N)C(=O)O)C(=O)O` [Cilastatin sodium] came in with a parasite growth of 117 ± 14%. On to `CNCCC(Oc1ccc(C(F)(F)F)cc1)c1ccccc1` (centres undefined) [Fluoxetine hydrochloride], for which the parasite growth came to 20.9 ± 8.2%.

In turn, `CCc1cc(-c2n[nH]c(C)c2-c2ccc3c(c2)OCCO3)c(O)cc1O` registered a parasite growth of 215 ± 12%. Regarding `C1CCC2(CC1)CCNCC2` [4,4-Pentamethylenepiperidine hydrochloride], the parasite growth came to 107 ± 22%. `CC[C@H](C)C(=O)O[C@H]1C[C@@H](C)C=C2C=C[C@H](C)[C@H](CC[C@@H]3C[C@@H](O)CC(=O)O3)[C@H]21` [Lovastatin] gave a parasite growth of 128 ± 17%. For the molecule `CN(C)CCCSc1ccccc1NC(=O)/C=C/c1ccccc1` [Cinanserin hydrochloride], the parasite growth was 120 ± 9.6%. Molecule `Cc1cc(I)ccc1Nc1c(C(=O)NOCC2CC2)cc(F)c(F)c1F` returned a parasite growth of 107 ± 21%. The molecule `FC(F)(F)c1ccc(/C=C/c2nc(COc3ccc(CCCCn4ccnn4)cc3)co2)cc1` gave a parasite growth of 36 ± 14%.

For the origin of these results see the supplement of paper PMC4894684.
